Among the data in PubChem BioAssay (EPA / NIEHS) are outcome and AC50 values, retold here.

Calls of active or inactive are those of the source. The calls were made as follows: active = hit-call score of the fitted dose curve at least 0.9, where 1 is the maximum; inactive = score below 0.9.

This experiment deals with Heat shock factor protein 1 (Homo sapiens) (UniProt Q00613). Briefly: ATG_HSE_CIS: Attagene CIS-FACTORIAL HepG2 Assay for human Heat Shock Transcription Factor 1 (HSE) (AID 2282953). The settings on record: HepG2 HSE cis-reporter, Attagene RNA transcription; actives raise or lower the signal. A digest of the protocol: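 Liver-derived HepG2 cells carry transiently introduced multiple reporter units governed by cis promoters. Reporter RNA measured 24 h post-dose through reverse transcription, PCR amplification, fluorescent labelling and capillary electrophoresis, normalised to DMSO.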
Chain of Heat shock factor protein 1 (Homo sapiens) (Q00613 whole entry, looked up): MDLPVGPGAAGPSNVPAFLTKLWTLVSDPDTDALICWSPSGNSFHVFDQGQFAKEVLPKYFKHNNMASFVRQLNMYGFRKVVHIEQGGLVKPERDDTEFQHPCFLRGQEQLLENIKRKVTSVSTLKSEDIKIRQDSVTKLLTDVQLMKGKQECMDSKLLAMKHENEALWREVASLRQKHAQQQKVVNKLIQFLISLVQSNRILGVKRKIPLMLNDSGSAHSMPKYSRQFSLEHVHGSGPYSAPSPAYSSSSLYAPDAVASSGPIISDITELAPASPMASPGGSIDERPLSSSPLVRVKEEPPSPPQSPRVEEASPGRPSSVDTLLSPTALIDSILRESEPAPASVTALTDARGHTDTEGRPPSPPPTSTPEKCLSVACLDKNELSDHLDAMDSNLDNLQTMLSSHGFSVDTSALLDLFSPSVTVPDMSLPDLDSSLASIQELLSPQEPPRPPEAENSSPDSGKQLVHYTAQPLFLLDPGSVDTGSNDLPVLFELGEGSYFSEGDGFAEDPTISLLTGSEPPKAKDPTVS
For the compound `ClC(Cl)(Cl)c1ccccc1`, the call was inactive. The same measure, in the same setting: the value for `CCCCN(CCCC)SN(C)C(=O)Oc1cccc2c1OC(C)(C)C2` was “inactive”; that for `Nc1ccc2ccccc2c1` was “inactive”; that for `O=C(O)C1C(C(=O)O)C2(Cl)C(Cl)=C(Cl)C1(Cl)C2(Cl)Cl` (stereo not given) was “inactive”. On the same count and under the same terms, the value for `Cc1cccc(N)c1` was “inactive”.

As to `CCCCOCCOP(=O)(OCCOCCCC)OCCOCCCC`, the call was inactive. On the same count and under the same terms, as for `CN(C)C(=O)Cl`, the entry is “inactive”; as for `O=C(O)C(Cl)Cl`, “inactive”; as for `OCC1CO1` (stereo not given), “inactive”. As for `CCCCN(CCCC)N=O`, the result was inactive. Same read-out and setting: as for `CSC(C)(C)C=NO`, the entry is “inactive”. The same measure, in the same setting: as for `CCCCCCCc1ccc(O)cc1`, the entry is “inactive”.

As to `CCN(CC)c1ccccc1`, the call was inactive. The same measure, in the same setting: the value for `Nc1cc2c3c(c1)C(c1ccccc1)=N[C@@H](NC(=O)c1cccnc1)C(=O)N3CC2` was “inactive”. Still for that read-out and setting: as for `Nc1ccc(Cl)cc1`, the entry is “inactive”. As to `CC(Cl)(Cl)C(=O)O`, the call was inactive. Still for that read-out and setting: the value for `CCOP(=S)(OCC)SCS(=O)(=O)CC` was “inactive”; that for `CCOC(=O)c1ccccc1C(=O)OCC` was “inactive”; that for `CCC1(c2ccccc2)C(=O)N=C(O)NC1=O` (stereo not given) was “inactive”. As to `O=C(CBr)OCc1ccccc1`, the result was inactive.

Consider `Cc1ccc(O)cc1C`, for which the outcome was inactive. For the compound `c1ccc(OP(Oc2ccccc2)Oc2ccccc2)cc1`, the result was inactive. The term AC50 denotes the concentration giving half of the maximal activity seen. Take `CCCCc1ccc(O)cc1`: the AC50 was 139 µM (active).

`COCCOCCO`: the compound was called inactive. Still for that read-out and setting: the value for `[N-]=[N+]=[N-]` was “inactive”. Same read-out and setting: the value for `ClC(Cl)c1ccccc1` was “inactive”.

`Nc1ccc(Sc2ccc(N)cc2)cc1`: the compound was classed as inactive. Still for that read-out and setting: as for `CCCN(CCC)c1c([N+](=O)[O-])cc(C(C)C)cc1[N+](=O)[O-]`, the entry is “inactive”; as for `CC1=C(C(=O)Nc2ccccc2)S(=O)(=O)CCO1`, “inactive”. The same measure, in the same setting: the value for `CC(Cc1ccc(OCC(=O)O)cc1)NCC(O)c1csc(C(F)(F)F)n1` (stereo not given) was “inactive”.
